The values below come from the supplement of paper PMC10849652.

Targets with a hit are over-represented here; the source holds about 7,900 in all. About 0.6% of all pairs of compound and target were hits.

UniProt P33121, sequence (P33121 whole entry, looked up): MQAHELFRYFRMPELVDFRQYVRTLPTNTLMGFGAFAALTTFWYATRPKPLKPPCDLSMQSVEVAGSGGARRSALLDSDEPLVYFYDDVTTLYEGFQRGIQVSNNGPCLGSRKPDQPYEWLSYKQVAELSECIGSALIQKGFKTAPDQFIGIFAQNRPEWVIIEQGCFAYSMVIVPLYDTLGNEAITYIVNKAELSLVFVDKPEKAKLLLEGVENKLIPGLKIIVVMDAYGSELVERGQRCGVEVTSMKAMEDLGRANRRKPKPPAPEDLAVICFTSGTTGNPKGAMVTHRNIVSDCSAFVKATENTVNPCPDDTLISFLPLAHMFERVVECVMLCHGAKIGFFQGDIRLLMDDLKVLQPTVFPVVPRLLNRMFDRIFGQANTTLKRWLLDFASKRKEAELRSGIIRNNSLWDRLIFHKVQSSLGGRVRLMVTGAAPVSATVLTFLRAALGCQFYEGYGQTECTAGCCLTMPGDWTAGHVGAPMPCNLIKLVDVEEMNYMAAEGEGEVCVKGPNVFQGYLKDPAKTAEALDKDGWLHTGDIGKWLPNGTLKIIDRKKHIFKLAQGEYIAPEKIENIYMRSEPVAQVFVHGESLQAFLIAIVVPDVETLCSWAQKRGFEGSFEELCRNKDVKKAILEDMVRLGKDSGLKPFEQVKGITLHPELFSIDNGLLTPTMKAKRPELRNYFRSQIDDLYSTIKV
UniProt Q13825, sequence (Q13825 whole entry, looked up): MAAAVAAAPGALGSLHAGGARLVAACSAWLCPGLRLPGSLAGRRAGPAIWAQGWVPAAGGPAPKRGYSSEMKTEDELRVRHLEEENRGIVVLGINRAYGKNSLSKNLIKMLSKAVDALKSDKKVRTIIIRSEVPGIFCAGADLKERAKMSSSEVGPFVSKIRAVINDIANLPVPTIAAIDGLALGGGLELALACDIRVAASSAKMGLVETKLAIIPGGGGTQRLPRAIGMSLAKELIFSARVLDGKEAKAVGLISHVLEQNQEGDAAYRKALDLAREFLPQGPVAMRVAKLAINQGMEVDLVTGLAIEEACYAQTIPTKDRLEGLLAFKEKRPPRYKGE
UniProt Q92560, sequence (Q92560 whole entry, looked up): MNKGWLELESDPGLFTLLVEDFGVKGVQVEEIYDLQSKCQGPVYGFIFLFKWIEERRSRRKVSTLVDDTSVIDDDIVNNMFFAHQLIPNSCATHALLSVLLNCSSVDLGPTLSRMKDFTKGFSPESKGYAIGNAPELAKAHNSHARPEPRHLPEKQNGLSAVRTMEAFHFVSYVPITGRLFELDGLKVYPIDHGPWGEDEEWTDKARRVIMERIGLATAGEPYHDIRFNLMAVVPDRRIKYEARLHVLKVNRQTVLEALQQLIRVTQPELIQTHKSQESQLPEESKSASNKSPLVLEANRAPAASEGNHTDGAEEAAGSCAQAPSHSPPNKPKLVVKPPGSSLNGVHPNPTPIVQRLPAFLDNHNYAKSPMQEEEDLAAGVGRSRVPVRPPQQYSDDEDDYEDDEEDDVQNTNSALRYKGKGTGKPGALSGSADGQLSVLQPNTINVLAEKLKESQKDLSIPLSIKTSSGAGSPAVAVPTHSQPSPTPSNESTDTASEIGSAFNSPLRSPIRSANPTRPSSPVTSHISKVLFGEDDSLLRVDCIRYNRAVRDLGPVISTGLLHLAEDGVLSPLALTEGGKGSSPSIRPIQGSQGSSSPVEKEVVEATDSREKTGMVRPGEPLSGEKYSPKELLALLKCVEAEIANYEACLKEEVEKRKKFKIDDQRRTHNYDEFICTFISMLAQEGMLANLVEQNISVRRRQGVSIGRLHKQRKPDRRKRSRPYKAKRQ
UniProt Q9P287, sequence (Q9P287 whole entry, looked up): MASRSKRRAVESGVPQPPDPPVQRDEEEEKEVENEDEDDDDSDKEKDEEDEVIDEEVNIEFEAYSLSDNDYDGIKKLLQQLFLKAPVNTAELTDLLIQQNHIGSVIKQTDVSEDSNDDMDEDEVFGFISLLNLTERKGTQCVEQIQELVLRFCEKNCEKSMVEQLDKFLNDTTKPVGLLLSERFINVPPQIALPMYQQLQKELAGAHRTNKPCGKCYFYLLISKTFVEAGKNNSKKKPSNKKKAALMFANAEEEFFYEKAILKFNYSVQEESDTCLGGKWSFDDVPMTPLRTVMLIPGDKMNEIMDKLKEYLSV
UniProt O43823, sequence (O43823 whole entry, looked up): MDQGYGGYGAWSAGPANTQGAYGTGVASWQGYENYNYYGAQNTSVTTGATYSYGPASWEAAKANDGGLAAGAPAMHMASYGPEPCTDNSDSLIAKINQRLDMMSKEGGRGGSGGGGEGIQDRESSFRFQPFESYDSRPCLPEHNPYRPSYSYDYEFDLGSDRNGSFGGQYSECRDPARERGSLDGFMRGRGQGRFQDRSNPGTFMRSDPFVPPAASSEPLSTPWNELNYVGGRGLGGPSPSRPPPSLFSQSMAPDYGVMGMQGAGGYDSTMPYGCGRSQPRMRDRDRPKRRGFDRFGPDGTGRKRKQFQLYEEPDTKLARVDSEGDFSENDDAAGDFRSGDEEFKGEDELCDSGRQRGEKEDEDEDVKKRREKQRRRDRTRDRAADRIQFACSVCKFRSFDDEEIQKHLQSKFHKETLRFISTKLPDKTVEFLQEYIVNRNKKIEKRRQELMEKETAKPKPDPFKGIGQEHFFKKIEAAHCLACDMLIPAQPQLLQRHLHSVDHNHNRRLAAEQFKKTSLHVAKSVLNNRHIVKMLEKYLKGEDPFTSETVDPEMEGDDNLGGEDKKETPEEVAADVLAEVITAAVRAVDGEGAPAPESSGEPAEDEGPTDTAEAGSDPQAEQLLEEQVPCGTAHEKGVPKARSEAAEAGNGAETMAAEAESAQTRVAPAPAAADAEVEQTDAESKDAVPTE
UniProt Q06481, sequence (Q06481 whole entry, looked up): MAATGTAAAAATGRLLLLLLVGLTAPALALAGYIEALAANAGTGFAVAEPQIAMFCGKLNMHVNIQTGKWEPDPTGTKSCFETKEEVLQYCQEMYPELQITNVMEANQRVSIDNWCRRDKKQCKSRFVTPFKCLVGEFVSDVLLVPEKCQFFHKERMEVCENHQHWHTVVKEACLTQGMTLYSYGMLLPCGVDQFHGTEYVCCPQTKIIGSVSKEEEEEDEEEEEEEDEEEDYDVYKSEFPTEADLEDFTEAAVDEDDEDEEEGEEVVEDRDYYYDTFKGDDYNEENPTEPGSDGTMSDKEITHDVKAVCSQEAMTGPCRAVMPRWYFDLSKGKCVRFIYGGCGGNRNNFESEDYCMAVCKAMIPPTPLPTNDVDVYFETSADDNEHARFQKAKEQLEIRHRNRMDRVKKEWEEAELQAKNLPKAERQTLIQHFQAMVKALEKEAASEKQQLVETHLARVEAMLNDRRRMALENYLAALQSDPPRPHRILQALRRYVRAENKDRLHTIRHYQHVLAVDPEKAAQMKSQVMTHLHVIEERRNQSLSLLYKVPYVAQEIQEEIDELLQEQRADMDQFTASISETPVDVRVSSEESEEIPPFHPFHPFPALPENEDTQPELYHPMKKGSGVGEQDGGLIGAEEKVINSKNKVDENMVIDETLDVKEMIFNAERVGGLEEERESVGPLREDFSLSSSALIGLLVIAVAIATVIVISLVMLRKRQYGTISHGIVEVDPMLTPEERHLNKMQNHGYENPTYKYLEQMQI
UniProt Q8N6D5, sequence (Q8N6D5 whole entry, looked up): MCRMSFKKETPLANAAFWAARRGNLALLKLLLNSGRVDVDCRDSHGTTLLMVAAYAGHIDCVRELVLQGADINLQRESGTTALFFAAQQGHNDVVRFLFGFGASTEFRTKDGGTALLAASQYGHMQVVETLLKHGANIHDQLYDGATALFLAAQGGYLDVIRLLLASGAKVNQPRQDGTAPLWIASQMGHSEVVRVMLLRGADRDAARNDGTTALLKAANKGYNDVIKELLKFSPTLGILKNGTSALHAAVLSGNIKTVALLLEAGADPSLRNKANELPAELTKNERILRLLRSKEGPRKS
UniProt O94973, sequence (O94973 whole entry, looked up): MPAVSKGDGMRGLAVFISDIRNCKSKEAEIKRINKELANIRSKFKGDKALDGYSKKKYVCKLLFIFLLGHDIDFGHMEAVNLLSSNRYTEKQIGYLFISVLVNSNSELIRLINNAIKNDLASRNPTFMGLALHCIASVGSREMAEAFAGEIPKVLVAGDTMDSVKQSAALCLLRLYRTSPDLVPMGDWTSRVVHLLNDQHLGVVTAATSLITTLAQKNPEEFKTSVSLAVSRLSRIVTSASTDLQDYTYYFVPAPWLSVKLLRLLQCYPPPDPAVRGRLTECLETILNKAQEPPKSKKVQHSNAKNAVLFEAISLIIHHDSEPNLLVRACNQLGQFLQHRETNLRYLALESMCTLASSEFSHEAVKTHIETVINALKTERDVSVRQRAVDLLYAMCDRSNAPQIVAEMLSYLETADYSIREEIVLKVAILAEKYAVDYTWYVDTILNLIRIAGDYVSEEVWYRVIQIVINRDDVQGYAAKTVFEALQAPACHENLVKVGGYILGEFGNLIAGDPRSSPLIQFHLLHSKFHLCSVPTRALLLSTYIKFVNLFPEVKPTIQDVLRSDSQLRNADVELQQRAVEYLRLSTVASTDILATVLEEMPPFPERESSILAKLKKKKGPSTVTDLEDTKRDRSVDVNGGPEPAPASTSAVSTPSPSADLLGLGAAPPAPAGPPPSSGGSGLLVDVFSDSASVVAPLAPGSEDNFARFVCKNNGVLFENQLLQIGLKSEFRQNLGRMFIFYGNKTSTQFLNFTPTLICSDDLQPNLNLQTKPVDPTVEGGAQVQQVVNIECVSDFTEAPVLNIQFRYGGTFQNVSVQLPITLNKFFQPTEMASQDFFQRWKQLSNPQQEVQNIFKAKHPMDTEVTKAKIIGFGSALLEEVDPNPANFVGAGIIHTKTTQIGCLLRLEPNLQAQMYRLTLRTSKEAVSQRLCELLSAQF
UniProt P55957, sequence (P55957 whole entry, looked up): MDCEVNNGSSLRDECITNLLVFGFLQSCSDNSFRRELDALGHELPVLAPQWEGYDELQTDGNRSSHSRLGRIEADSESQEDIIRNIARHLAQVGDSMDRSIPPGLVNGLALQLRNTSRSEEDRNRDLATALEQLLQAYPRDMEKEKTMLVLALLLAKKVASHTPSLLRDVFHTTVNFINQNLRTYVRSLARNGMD

Compound in one experiment: Cc1sc2c(c1C)C(c1ccc(Cl)cc1)=N[C@@H](CC(=O)OC(C)(C)C)c1nnc(C)n1-2
The experiment can be described thus: log2 fold change, soluble protein after heating vs DMSO (PISA); higher = thermal stabilisation; K562 cells, 10 uM, 30 min; active = over 0.2 and 3.5 SD of the protein, either way, in both replicates (recomputed). In short, it runs like this: (§1)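 Thermal stability values are relative to control samples and come from duplicates. They are expressed as log2 fold changes. For measurement, K562 cells (2×10^6 cells/mL) received 10 μM compound for 30 min, and aliquots were heated for 3 min over 48°C-58°C, pooled, and extracted at 4°C in PBS with 0.5% NP-40. Soluble protein, the supernatant after 21,000xg for 90 min, was quantified by TMTpro 16plex LC-MS/MS with equalised channel sums.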
Consider ABHD11 (UniProt Q8NFV4), for which the log2 fold change was -0.12 (inactive).

With BCCIP (UniProt Q9P287), the log2 fold change was -0.037 (inactive).

In the case of ACSL1 (UniProt P33121), the log2 fold change was 0.001 (inactive).

For the target APLP2 (UniProt Q06481), the log2 fold change is 0.036 (inactive).

In the case of AP2A2 isoform 2 (UniProt O94973), the log2 fold change was 0.048 (inactive).

On to AAMP (UniProt Q13685), for which the log2 fold change was -0.032 (inactive).

Turning to ADK (UniProt P55263), the log2 fold change was -0.008 (inactive).

Regarding ARRDC1 (UniProt Q8N5I2), the log2 fold change is -0.1 (inactive).

With ACBD6 (UniProt Q9BR61), the log2 fold change was -0.072 (inactive).

Compound in another experiment: c1ccc([C@@H]2C[C@H]2NC2CCNCC2)cc1
The description is as above. In short, it runs like this:
as §1
On to AUH (UniProt Q13825), for which the log2 fold change is -0.001 (inactive).

As for BZW2 (UniProt Q9Y6E2), the log2 fold change was -0.014 (inactive).

As for ANP32E (UniProt Q9BTT0), the log2 fold change was 0.075 (inactive).

For the target B4GALNT1 (UniProt Q00973), the log2 fold change was -0.062 (inactive).

Turning to BAP1 (UniProt Q92560), the log2 fold change was -0.037 (inactive).

ATP12A isoform 2 (UniProt P54707): the log2 fold change is -0.043 (inactive).

Take BRK1 isoform 2 (UniProt Q8WUW1): the log2 fold change was -0.013 (inactive).

ARAF (UniProt P10398): the log2 fold change was 0.027 (inactive).

For the target AP2S1 (UniProt P53680), the log2 fold change was 0.043 (inactive).

For BSCL2 isoform 4 (UniProt Q96G97), the log2 fold change is -0.127 (inactive).

With AKAP8 (UniProt O43823), the log2 fold change was 0.347 (active).

As to ANKRD29 (UniProt Q8N6D5), the log2 fold change is -0.079 (inactive).

Take BID isoform 2 (UniProt P55957): the log2 fold change is -0.053 (inactive).

For the target ACO2 (UniProt Q99798), the log2 fold change is -0.046 (inactive).
